Measurements reported in PubChem BioAssay AID1851 (National Center for Advancing Translational Sciences (NCATS), 2009).
The whole screen tested about 16,000 compounds, of which about 5,100 (32%) were called active. Roughly 25% stayed inconclusive and do not appear here. Some of the results follow. Unmarked numbers belong to inactive results. Calls follow the shape of the dose curve; as a rule, active = well fitted curve in the direction sought with a large enough effect; inconclusive = small, poorly fitted or top-dose-only effect, or effect the other way; inactive = no such curve, though single readings can be large or run the other way.

Biological target: Cytochrome P450 3A4 (Homo sapiens) (UniProt P08684)
Assay: Cytochrome panel assay with activity outcomes
Details: recombinant CYP, pro-luciferin dealkylation, luminescence, p450-cyp3a4; series mostly up to 57.1 µM; activity, negative = inhibition: at the top concentration
% is scaled to controls: 0 for no effect and ±100 for the full control effect.

Chain of Cytochrome P450 3A4 (Homo sapiens) (P08684 whole entry, looked up): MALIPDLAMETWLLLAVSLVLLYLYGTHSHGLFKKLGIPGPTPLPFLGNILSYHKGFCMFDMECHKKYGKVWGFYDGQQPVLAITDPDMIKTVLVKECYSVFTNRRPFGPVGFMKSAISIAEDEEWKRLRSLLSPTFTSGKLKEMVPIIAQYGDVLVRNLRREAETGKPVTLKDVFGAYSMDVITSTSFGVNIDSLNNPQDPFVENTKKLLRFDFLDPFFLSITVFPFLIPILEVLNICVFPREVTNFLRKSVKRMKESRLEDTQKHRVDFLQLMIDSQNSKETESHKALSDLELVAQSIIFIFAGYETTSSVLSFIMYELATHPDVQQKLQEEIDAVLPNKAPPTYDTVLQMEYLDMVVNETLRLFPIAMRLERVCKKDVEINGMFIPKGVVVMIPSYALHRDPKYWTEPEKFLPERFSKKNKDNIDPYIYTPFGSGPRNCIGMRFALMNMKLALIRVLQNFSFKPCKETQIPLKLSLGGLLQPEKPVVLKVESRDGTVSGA

SMILES | activity, negative = inhibition | AC50
Cc1cccc(NC(=S)NNC(=O)CC(C)O)c1C (configuration not stated) | -9.46% | –
CC(=O)[C@H]([C@@H](c1ccccc1)N1CCOCC1)N1CCOCC1 | -29.9% [at 11.4 µM] | –
O=C(NNC(=S)Nc1ccccc1)C1CC1 | -8.39% | –
C/C(CC(=O)Nc1ccccn1)=N\NC(=O)C(=O)Nc1cccc(Cl)c1C | 16.1% [at 2.29 µM] | –
COc1cccc([C@@H]2Oc3ccc(OC)cc3/C(=N/O[C@@H](C)c3cn([C@H]4COC[C@H]4O)nn3)[C@@H]2O)c1 | – | 3.16 µM (active)
COc1ccc(CNc2ccnc(-c3ccc(N(C)C)cc3)n2)c(OC)c1 | – | 12.6 µM (active)
COc1cccc(Sc2cc(N3CCOCC3)nc(-c3ccccc3)n2)c1 | – | 0.794 µM (active)
O=C(Nc1c[nH]c(=O)[nH]c1=O)Oc1ccccc1 | -22.1% [at 11.4 µM] | –
Cc1cc2ccc(OC(=O)c3ccc(N=C(N)N)cc3)cc2oc1=O | -27.2% [at 11.4 µM] | –
Cc1ccc(NC(=O)Cn2nc([N+](=O)[O-])c(Br)c2C)cc1C | -24.1% [at 2.29 µM] | –
CCCCN1C(=O)CC(Sc2ccccc2C(=O)O)C1=O (configuration not stated) | -6.33% | –
CCOC(=O)Nc1ccc(C(=O)NCC2CCCO2)cc1 (configuration not stated) | 0.318% | –
COC(=O)c1ccc(Oc2nc(N(C)C)nc(N3CCOCC3)n2)cc1 | 14.7% [at 11.4 µM] | –
O=C(CN1CCCCC1)Nc1nnc(-c2ccc([N+](=O)[O-])cc2)s1 | – | 7.94 µM (active)
C=CCn1c(COc2ccccc2)nnc1SCC(=O)N/N=C/c1ccc(C)cc1 | – | 3.16 µM (active)
CSc1nncn1/N=C/c1ccc2c(c1)OCO2 | – | 8.91 µM (active)
O=C(NCc1ccco1)c1ccccc1NS(=O)(=O)c1ccc(Br)s1 | -21% [at 2.29 µM] | –
O=C(CCN1C(=O)c2cccc3cccc(c23)C1=O)N1CCN(Cc2ccc3c(c2)OCO3)CC1 | – | 1 µM (active)
Cc1ccc2cc(C(=O)O)c(C)nc2c1 | 10.8% | –
CC1CCN(C(NC(=O)c2ccco2)C(=O)c2ccccc2)CC1 (configuration not stated) | -24.8% | –
O=P(O)(O)CCP(=O)(c1ccccc1)c1ccccc1 | 14.1% | –
CCOc1cc(/C=C2/SC(=O)N(CC(=O)N3CCc4ccccc4C3)C2=O)ccc1OCC(=O)O | -11.9% | –
CCC(C)(C)n1nnnc1C(C(C)C)N(Cc1ccco1)Cc1cc2cc3c(cc2[nH]c1=O)OCO3 (configuration not stated) | – | 1 µM (active)
CC(=O)Nc1ccc(NC(=O)C/C(C)=N/NC(=O)C(=O)N2CCCC2)cc1 | -6.22% | –
CCN(Cc1ccccc1)Cc1cccc([N+](=O)[O-])c1 | 9.2% | –
Cc1cccc(C)c1-n1c(SCC(=O)NCc2ccco2)nc2ccccc2c1=O | – | 3.98 µM (active)
CS(=O)(=O)N1CCC2(CC1)CN(Cc1cc(C(F)(F)F)cc(C(F)(F)F)c1)C2 | -22.2% | –
